Experimental data: PubChem BioAssay AID1220 (Sanford-Burnham Center for Chemical Genomics, 2008)
The whole screen tested about 190,000 compounds, of which about 1,300 (0.68%) were called active. No stated cut-off is given here; in the data, active means inhibition above about 50%; inactive means the rest. For the sample, actives were picked, then their nearest neighbours and some compounds at random.

The compounds below were run against Mannose-6-phosphate isomerase (Homo sapiens) (UniProt P34949) (assay: MPI inhibition at elevated mannose 6-phosphate – biochemical, fluorescence intensity, high mannose 6-phosphate, primary screen (AID 1220)). Conditions: recombinant PMI enzyme, coupled fluorescence intensity; at 20 µM; stronger effect = higher value.
Sequence of Mannose-6-phosphate isomerase (Homo sapiens) (P34949 whole entry, looked up): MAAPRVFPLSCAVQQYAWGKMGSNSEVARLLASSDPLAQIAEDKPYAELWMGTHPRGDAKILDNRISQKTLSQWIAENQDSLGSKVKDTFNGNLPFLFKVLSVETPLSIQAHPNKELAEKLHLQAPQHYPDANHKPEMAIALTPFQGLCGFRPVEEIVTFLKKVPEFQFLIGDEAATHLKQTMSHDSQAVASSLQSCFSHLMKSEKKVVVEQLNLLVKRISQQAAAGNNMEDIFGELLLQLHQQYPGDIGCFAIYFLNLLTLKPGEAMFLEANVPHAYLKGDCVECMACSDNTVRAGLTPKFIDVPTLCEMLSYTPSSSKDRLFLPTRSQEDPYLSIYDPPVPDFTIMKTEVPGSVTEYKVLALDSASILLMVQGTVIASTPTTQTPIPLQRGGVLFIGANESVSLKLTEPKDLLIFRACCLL

inhibition, active:
N#CC(C#N)=C1c2cc(S(N)(=O)=O)ccc2-c2ccc(S(N)(=O)=O)cc21 57.5%
O=C(Nc1cccc(N=Cc2cc(Br)cc(Br)c2O)c1)c1ccco1 53.4%
CCOC(=O)COc1ccc2ccccc2c1/C=C/[N+](=O)[O-] 54.6%
C=CCOc1c(Br)cc(CNc2ccc(NC(=O)C(C)C)c(OC)c2)cc1OCC 57.7%
Nc1ccc(N2CCCCC2)c2nonc12 68.3%
COc1ccc2c(c1)CC/C(=C/c1cc(OC)c(OC)c(OC)c1)C2=O 52.2%
COc1cc(C(=O)ON=C2C(C)=CC(=O)C=C2C)cc(OC)c1OC 71.8%
CCOC(=O)c1c(C)n(C)c2ccc(O)c(CN3CCN(C)CC3)c12 54.1%
N#CC1=C2SCN(Cc3ccccc3)CN2C(=O)CC1c1cccs1 (stereo not given) 67.2%
N#CC1=C2SCN(Cc3ccco3)CN2C(=O)CC1c1ccc(Cl)cc1 (stereo not given) 53.5%
CN(C)c1ccc(N/C=C/C(=O)C(F)(F)F)cc1 56.5%
CO/N=C/CC(=O)c1cnc(-c2ccc(Cl)cc2)s1 53.8%
Nc1ccc(OCC(O)C[n+]2ccc(CCS(=O)(=O)[O-])cc2)cc1 (stereo not given) 53.8%
NC(=O)C1=C[C@@H](c2csc3ccccc23)C[C@@H](OCCCCO)O1 59.2%
Cc1ccc2cn[nH]c2c1N 58.3%
CCOc1c(O)ccc(C2NC(=O)N(C)C(C)=C2C(=O)OC)c1[N+](=O)[O-] (stereo not given) 60.2%
O=C1C2C3C=CC(C3)C2C(=O)N1CNc1ccc(O)cc1 (stereo not given) 58.4%
CCOc1cc(N2CCOCC2)c(OCC)cc1NC(=O)Cc1ccccc1OC 51.7%

inhibition, inactive:
COc1ccc(-c2c(C)nn3c(N4CCC(C(=O)NCCN(C)C)CC4)cc(C)nc23)cc1OC 5.7%
COc1cccc(-n2c(Cc3cc(=O)[nH]c(=O)[nH]3)nnc2SCC(=O)N2CCC(C)CC2)c1 3.3%
CC(=O)NCC(=O)N(C)C(C(=O)Nc1ccc2c(c1)OCCO2)c1ccc(C)cc1 (stereo not given) 5.2%
O=C(N/N=C/c1c(O)ccc2ccccc12)c1cccc(C(F)(F)F)c1 8.4%
COc1cccc(N=Cc2c[nH][nH]c2=O)c1 16.7%
CCc1ccc(O)c(N=Cc2cccc(C)c2O)c1 17.4%
COC(=O)c1oc2ccc(OC)cc2c1N -2.9%
Cc1ccccc1N1CC(=O)N(c2ccccc2C)CC1=O -4.3%
Cc1ccccc1CSCCC(=O)NCCc1ccccc1 -6.4%
O=C(Cc1csc(N2CCOCC2)n1)N/N=C/c1ccc(Cl)cc1Cl 4.5%
O=C(CN1CCSCC1)N/N=C/c1ccc(F)c(F)c1 -7.6%
CC(C)OCCCNC(=S)NNC(=O)C(c1ccccc1)c1ccccc1 -14.8%
O=C(CCNS(=O)(=O)c1cccs1)NC1CCN(Cc2ccccc2)CC1 6.1%
O=C(CCN1CCOCC1)c1ccccc1 -3.1%
COc1ccccc1NC(=O)NCC(c1ccco1)N1CCCCC1 (stereo not given) 0.2%
CCC(=O)NC(/C=C/c1ccccc1)c1cc([N+](=O)[O-])c2cccnc2c1O (stereo not given) 46.8%
C[n+]1ccc(/C=C/c2ccccc2O)c2ccccc21 12.7%
COC(=O)c1ccccc1NC(=O)COc1ccccc1[N+](=O)[O-] -1.9%
NNc1ccc2c(C(F)(F)F)cc(C(F)(F)F)nc2n1 -7.7%
COc1ccccc1OCc1ccc(C(=O)NCc2cccnc2)o1 6.8%
N#CC1=C(N)N(c2ccccc2C#N)C2=C(C(=O)CCC2)C1c1ccsc1 (stereo not given) 19.7%
CN(C)S(=O)(=O)c1ccc(Cl)c(NC(=O)CSc2nc3ccccc3c(=O)n2CCCN2CCOCC2)c1 4.7%
Cc1cc(N2CCCC2=O)c(N)cc1N 4.5%
COc1cc(CNCC2CCCO2)ccc1OCC(N)=O (stereo not given) -5.5%
Cc1cccc(C)c1N(CC(=O)N1CCN(c2ccccc2F)CC1)S(C)(=O)=O 1.2%
O=C(O)c1ccc(COc2ccccc2/C=C2\NC(=O)N(Cc3ccc(F)cc3)C2=O)cc1 -7.9%
c1ccc2c(-n3cccn3)cccc2c1 -0.8%
CC(=O)c1ccc(NC(=S)NCc2cccnc2)cc1 -2.6%
CC(C)CC(=O)NC(c1ccccc1Cl)c1c(O)ccc2ccccc12 (stereo not given) 6.9%
CCN(CC)c1ccc(/C=N/Nc2ccc(C)cc2)c(O)c1 -70.5%
CCOc1ccc(N(CC(=O)N2CCCC2)S(=O)(=O)c2c(C)noc2C)cc1 0.9%
COC(=O)C1=C(C)OC(N)=C(C#N)C1c1cccnc1 (stereo not given) 0.3%
COc1ccc(C(=O)n2nnc3ccccc32)cc1OC 6%
O=S(=O)(N/N=C/c1ccc(F)cc1)c1ccccc1 4.7%
CCc1ccccc1NC(=O)c1cccc(Oc2ccc([N+](=O)[O-])cc2Cl)c1 6.1%
Cn1c(=O)[nH]c(=O)c2c1nc(N1CCOCC1)n2CC(O)COc1ccc2ccccc2c1 (stereo not given) 6.5%
Cc1ccc(NC(=O)CSc2nnc(C(F)(F)F)n2C)cc1[N+](=O)[O-] 2.1%
C=CCNC(=S)Nc1cccc2ccccc12 14.3%
Cc1cc(N=Cc2cc(Cl)ccc2O)no1 14.2%
COC(=O)c1ccccc1NC(=O)N1CCN(C(=O)c2ccco2)CC1 13.1%
CC1(C)CC(=O)C2=C(C1)NC(=O)CC2c1ccc(F)cc1 (stereo not given) -3.1%
Cc1c(/C=N\NC(=O)c2csc3ccccc23)cnn1C 2.4%
CCOC(=O)COc1ccccc1/C=C\[N+](=O)[O-] 0.8%
CCOC(=O)c1ccc(N/C=C2/CCCC(C)C2=O)cc1 (stereo not given) 8.1%
CN(CCO)c1cc(N2CCCCC2)c2nonc2c1[N+](=O)[O-] 42.4%
CC1=NOC(=O)/C1=C/c1ccc(-c2ccc(Cl)cc2)o1 13.4%
Cc1oc(/N=C/c2cccc3ccccc23)c(C#N)c1C 20.1%
CC(=Nc1ccccc1C)C1=C(O)CSC1=O -8.7%
O=[N+]([O-])c1ccc(O)c(/C=N/Nc2ccccn2)c1 -20.1%
O=C1CCC(C(=O)OC(C(=O)c2c[nH]c3ccccc23)c2ccccc2)=NN1 (stereo not given) -1.8%
CC[n+]1c(/C=C/N(C)c2ccccc2)oc2ccccc21 36.4%
CCc1c(C)c(C#N)c2nc3ccccc3n2c1NCc1ccco1 -6.6%
CC(C)OC(=O)c1ccc(NC(=O)c2ccco2)cc1 6.2%
N#Cc1cc(Cl)c(N2CCOCC2)cc1C#N -7.2%
Cc1nn(-c2ccccc2)c(N2CCCC2)c1/C=N/NC(=O)c1ccccc1O -2.8%
CC(NC(=O)C(Cc1ccccc1)NC(=O)c1ccccc1)C(=O)O (stereo not given) -5.7%
CCOC(=O)Cc1csc(NC(=O)c2cc(=O)c3ccccc3o2)n1 -6.1%
CC1CCCC(C)N1C(=O)CSc1nc2ccccc2s1 (stereo not given) 0.3%
COc1ccc(NC(=O)/C(=C\c2cc(OC)c(OC)cc2[N+](=O)[O-])NC(=O)c2ccccc2)cc1 15.2%
CC(C)OC(=O)CN1C(=O)S/C(=C/c2ccc(N3CCCCC3)o2)C1=O 25%
Clc1nssc1=Nc1ccccc1 36.5%
CCOC(=O)/C(C#N)=C/c1cc2ccccc2nc1Cl 21.1%
O=c1cc(N2CCCCCC2)[nH]c(=O)n1-c1ccccc1Cl -6.5%
Oc1ccc2oc3c(c2c1/C=N/n1cnnc1)CCCC3 9.3%
Cc1cccc(NC(=S)NCCc2ccccc2)n1 6.5%
CCOC(=O)COn1c(=O)c(=O)n(O)c2ccccc21 24.9%
COc1ccc(N2C(=O)CC(n3c(CCCCO)nc4ccccc43)C2=O)cc1 (stereo not given) -9.5%
O=C(NNC(=O)C1CC1c1ccccc1)c1ccccc1F (stereo not given) -2.1%
CCSC1=C(C#N)C(c2ccc3c(c2)OCO3)C2=C(CCCC2=O)N1 (stereo not given) 7.2%
CC1(C)CC(=O)C2=C(C1)Nc1ccccc1NC2c1cccnc1 (stereo not given) -11.6%
COc1ccc(N2CCN(/C(=N\S(=O)(=O)c3ccc(C)cc3)Nc3nc(C)cc(C)n3)CC2)cc1 -1.1%
O=C(O)c1ccc(NC2=C/C(=N/S(=O)(=O)c3ccccc3)c3ccccc3C2=O)cc1 -34.1%
Cn1c(=O)c2cc(S(=O)(=O)NC(C(=O)Nc3cccc(F)c3)c3ccccc3)ccc2n(C)c1=O (stereo not given) 1.9%
CO[C@H]1C=CO[C@@]2(C)Oc3c(C)c(O)c4c(O)c(c(C=NN5CCN(C)CC5)c(O)c4c3C2=O)NC(=O)C(C)=CC=C[C@H](C)[C@H](O)[C@@H](C)[C@@H](O)[C@@H](C)[C@H](OC(C)=O)[C@@H]1C 42.7%
Fc1ccc(Nc2cccc3nccnc23)cc1 26.2%
Cc1nc2ccc(NC(=S)NCCCO)cc2nc1C -2.9%
COCc1c(C(=O)N/N=C/c2cccc3ccccc23)nnn1-c1nonc1N -11.8%
O=C(CN1C(=O)NC2(CCCCCC2)C1=O)NC1CCCCCCC1 -3.9%
Cc1ccccc1-n1c(-c2ccncc2)n[nH]c1=S -11.7%
O=C(CN1C(=O)c2cccc3cccc(c23)C1=O)N1CCN(c2ccccn2)CC1 -1.5%
Cc1ccc(C)c(S(=O)(=O)N/N=C2/CCCc3ccccc32)c1 -29.2%
O=C(NO)c1cc(OCC(F)(F)F)ccc1OCC(F)(F)F -2.8%
